The text below walks through data of PubChem BioAssay (EPA / NIEHS).

Several values for one entry are separate records, joined by “and”; a condition that tells them apart may be missing. Identical values can stand only once. More than one record can exist for a structure, and the calls need not agree. Activity calls are given as the source filed them. Rule for the calls: active = hit-call score of the fitted dose curve at least 0.9, where 1 is the maximum; inactive = score below 0.9.

A short description of this assay: APR_HepG2_StressKinase_24hr: Apredica 24-hour HepG2 Assay for Stress Kinase (AID 2282922). The note with it: HepG2 stress kinase (phospho-c-Jun) imaging, actives raise or lower the signal. The method, then: APR_HepG2_24hr is a cell-based, multiplexed-readout assay that uses HepG2, a human liver cell line, with measurements taken at 24 hours after chemical dosing in a 384-well plate.APR_HepG2_StressKinase_24hr is one of 10 assay component(s) measured or calculated from the APR_HepG2_24hr assay. It is designed to make measurements of enzyme activity, a form of enzyme reporter, as detected with fluorescence intensity signals by HCS Fluorescent Imaging technology.Data from the assay component APR_HepG2_StressKinase_24hr was analyzed into 1 assay endpoint. This assay endpoint, APR_HepG2_StressKinase_24hr, was analyzed with bidirectional fitting relative to DMSO as the negative control and baseline of activity. Using a type of enzyme reporter, measures of protein for gain or loss-of-signal activity can be used to understand the signaling at the pathway-level as they relate to the gene . Furthermore, this assay endpoint can be referred to as a primary readout, because this assay has produced multiple assay endpoints where this one serves a signaling function. To generalize the intended target to other relatable targets, this assay endpoint is annotated to the cell cycle intended target family, where the subfamily is stress response.
Cells were treated with dimethyl sulfoxide (DMSO) as a solvent control at a final concentration of 0.5% v/v or with compounds in DMSO with a resulting final DMSO concentration of 0.5% v/v. Compound treatment was done at concentrations of 0.39, 0.78, 1.56, 3.12, 6.24, 12.5, 25, 50, 100, and 200 uM in duplicate on each plate. Cells were treated with compounds for 1, 24, or 72 hr. Carbonyl […] m-chloro-phenylhydrazone (CCCP) and taxol were used as positive controls for mitochondrial function and cytoskeletal stability, respectively; DMSO served as the negative control for this experiment. Cells were fixed by the direct addition of 50 uL formaldehyde in Hank's Balanced Salt Solution (HBSS) to a final concentration of 3.7%. After incubation in the fixation medium for 30 min at room temperature (293-298 K), cells were rinsed twice with HBSS and treated with cell permeabilization buffer (16 uL of 0.5% Triton X-100) for 10 min at room temperature (293-298 K) before labeling. For mitochondrial membrane potential and mitochondrial measurements, pre-fixed cells were incubated with 50 uL of MitoTracker Red CMXRos (Invitrogen) at a concentration of 250 nM for 30 min before fixation. In the remaining cases, post-fixed cells were labeled by incubation with a multiplexed mixture of primary antibodies in HBSS for 60 min at room temperature (293-298 K) to detect immunoreactivity of c-Jun (1:500), phospho-histone H3 (1:100), phospho-histone H2A.x (1:200), p53 (1:400), alpha-tubulin (1:200) and Hoechst 33342 (2 ug/mL). Cells were labeled for multiplexed imaging on two separate plates: a) Hoechst 33342, MitoTracker Red, phospho-histone H3, and alpha-tubulin, and b) Hoechst 33342, phospho-histone H2A.x, and c-Jun. A final rinse with HBSS (50 uL) was performed before analysis. The primary and secondary antibodies for the proteins were phospho-histone H3 (rabbit anti-phospho-histone H3 and FITC-donkey anti-rabbit IgG), phospho-histone H2A.x (mouse anti-phospho-histone H2A.x and FITC-donkey anti-mouse IgG), c-Jun (rabbit anti-phospho-c-Jun and Cy3-donkey anti-rabbit IgG), p53 (sheep anti-p53 and Cy5-donkey anti-sheep IgG), alpha-tubulin (mouse anti-alpha-tubulin and Cy5-donkey anti-mouse IgG). These antibodies are available as the CellCiphr HepG2 assay kit (Millipore).Digital images of each well were captured using a Cellomics ArrayScan VTI (Thermo Scientific Cellomics) (0.8 NA objective, 0.63x optical coupler, and XF-93 filter set) at 20x magnification. The images were acquired using the autofocus feature of the ArrayScan instrument, which entails the following steps. First, the camera focuses on channel 1 (Hoechst 33342), where nuclei are identified. Second, a Z offset of 1 um is used for capturing mitochondria (MitoTracker Red). […]
Turning to `Cc1[nH]c(=O)n(C(C)(C)C)c(=O)c1Cl`, the call was inactive.

Take `[2H]C1([2H])[n+]2ccccc2-c2cccc[n+]2C1([2H])[2H]`: the call was inactive.

For the compound `CCCN(CCOc1c(Cl)cc(Cl)cc1Cl)C(=O)n1ccnc1`, the compound was called inactive.

Take `OCCOc1ccccc1`: the outcome was inactive.

In the case of `CC[C@H](C)[C@H]1O[C@]2(C=C[C@@H]1C)C[C@@H]1C[C@@H](C/C=C(\C)[C@@H](O[C@H]3C[C@H](OC)[C@@H](O[C@H]4C[C@H](OC)[C@@H](O)[C@H](C)O4)[C@H](C)O3)[C@@H](C)/C=C/C=C3\CO[C@@H]4[C@H](O)C(C)=C[C@@H](C(=O)O1)[C@]34O)O2` (tested in a mixture with another compound), the call was inactive.

For the compound `Oc1cc(Cl)ccc1Oc1ccc(Cl)cc1Cl`, the result was inactive.

With `CCC(C)(NC(=O)c1cc(Cl)c(C)c(Cl)c1)C(=O)CCl` (stereo not given), the compound was classed as inactive.

Take `O=S(=O)(O)C(F)(F)C(F)(F)C(F)(F)C(F)(F)C(F)(F)C(F)(F)C(F)(F)C(F)(F)F`: the result was inactive.

Turning to `COP(=O)(OC)OC=C(Cl)Cl`, the compound was classed as inactive.

For the compound `C#CCN1C(=O)COc2cc(F)c(N3C(=O)C4=C(CCCC4)C3=O)cc21`, the outcome was inactive.

Turning to `O=C(O)C(F)(F)C(F)(F)C(F)(F)C(F)(F)C(F)(F)C(F)(F)C(F)(F)F`, the compound was called inactive.

Take `Cc1cc(C)nc(NC(=O)NS(=O)(=O)c2ccccc2C(=O)OC2COC2)n1`: the call was inactive.

On to `COC(=O)c1ccccc1S(=O)(=O)NC(=O)Nc1nc(C)nc(OC)n1`, for which the result was inactive.

`O=S1OCC2C(CO1)C1(Cl)C(Cl)=C(Cl)C2(Cl)C1(Cl)Cl` (stereo not given): the call was inactive.

As to `Clc1ccccc1-c1nnc(-c2ccccc2Cl)nn1`, the compound was classed as inactive.

For `CNC(=O)CSP(=S)(OC)OC`, the compound was classed as inactive.

On to `O=[N+]([O-])/N=C1\NCCN1Cc1ccc(Cl)nc1`, for which the compound was called inactive.

Take `COc1cc(OC)nc(NC(=O)NS(=O)(=O)c2cc(NC=O)ccc2C(=O)N(C)C)n1`: the call was inactive.

`O=C(O)CCCOc1ccc(Cl)cc1Cl`: the call was inactive.

For the compound `CC(C)OC(=O)Nc1cccc(Cl)c1`, the outcome was inactive.

Take `CC1(c2ccc(Oc3ccccc3)cc2)OC(=O)N(Nc2ccccc2)C1=O` (stereo not given): the compound was called inactive.

With `COC(=O)c1ccccc1CS(=O)(=O)NC(=O)Nc1nc(OC)cc(OC)n1`, the call was inactive.

By AC50 is commonly meant the concentration at which the activity in the assay is half-maximal. With `Oc1ccc(Cl)cc1Cc1ccccc1`, the result was inactive; the AC50 was 150 µM (active) and 99 µM (active).

For the compound `CCOC1Oc2ccc(OS(C)(=O)=O)cc2C1(C)C` (stereo not given), the compound was classed as inactive.

As for `CC(C)(C)C(O)/C(=C\c1ccc(Cl)cc1Cl)n1cncn1` (stereo not given), the call was inactive.

Regarding `CC(C)(C)C(O)C(Oc1ccc(Cl)cc1)n1cncn1` (stereo not given), the compound was called inactive.

As to `CC1(C)C(C=C(Cl)Cl)C1C(=O)OC(C#N)c1ccc(F)c(Oc2ccccc2)c1` (stereo not given), the compound was classed as inactive.

Consider `COc1nn(CSP(=S)(OC)OC)c(=O)s1`, for which the call was inactive.

With `CCc1ccc(C(=O)NN(C(=O)c2cc(C)cc(C)c2)C(C)(C)C)cc1`, the outcome was inactive.

Take `ClC1C(Cl)C(Cl)C(Cl)C(Cl)C1Cl` (stereo not given): the compound was classed as inactive.

Regarding `O=C(O)COc1ccc(Cl)cc1Cl`, the outcome was inactive.

Regarding `O=C(Nc1ccccc1)Nc1cnns1`, the compound was classed as inactive.

With `COP(=S)(OC)Oc1ccc([N+](=O)[O-])cc1`, the outcome was inactive.

Regarding `CCC(C)(C)C(=O)OC1=C(c2ccc(Cl)cc2Cl)C(=O)OC12CCCCC2`, the call was inactive.

With `CNC(=O)Oc1ccccc1OC(C)C`, the outcome was inactive.

As for `COP(=S)(OC)Oc1ccc(SC)c(C)c1`, the result was inactive.

With `CNC(=O)Oc1cccc(N=CN(C)C)c1`, the outcome was inactive.

Regarding `CCC(C)Nc1c([N+](=O)[O-])cc(C(C)(C)C)cc1[N+](=O)[O-]` (stereo not given), the compound was called inactive.

With `CCCN(CCC)c1c([N+](=O)[O-])cc(C(F)(F)F)cc1[N+](=O)[O-]`, the result was inactive.
